{
  "source": "PubChem BioAssay (EPA / NIEHS)",
  "note": "Results filed as inconclusive are left out. Activity calls are given as the source filed them. The calls were made as follows, unless noted: active = hit-call score of the fitted dose curve at least 0.9, where 1 is the maximum; inconclusive = response in the unintended direction; inactive = score below 0.9.",
  "data": [
    {"biological_target": "human Peroxisome Proliferator-activated Receptor delta (PPARd), PPARD (gene 5467) (UniProt Q03181)", "sequence (Q03181 whole entry, looked up, the tested form may be a part)": "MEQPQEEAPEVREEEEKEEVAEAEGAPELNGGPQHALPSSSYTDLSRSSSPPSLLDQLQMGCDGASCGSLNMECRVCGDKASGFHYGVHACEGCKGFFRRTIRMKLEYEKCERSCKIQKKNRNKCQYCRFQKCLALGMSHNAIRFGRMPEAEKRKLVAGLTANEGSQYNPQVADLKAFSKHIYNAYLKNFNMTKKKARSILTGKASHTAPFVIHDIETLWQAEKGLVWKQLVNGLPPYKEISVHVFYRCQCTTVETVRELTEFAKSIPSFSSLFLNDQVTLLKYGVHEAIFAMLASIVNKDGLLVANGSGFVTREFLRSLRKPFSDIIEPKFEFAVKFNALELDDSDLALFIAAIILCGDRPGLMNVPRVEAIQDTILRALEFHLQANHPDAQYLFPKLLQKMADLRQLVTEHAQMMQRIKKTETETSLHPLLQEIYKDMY", "assay": "ATG_PPARd_TRANS: Attagene TRANS-FACTORIAL HepG2 Assay for human Peroxisome Proliferator-activated Receptor delta (PPARd) (AID 2283002)", "settings": "not given", "in_short": "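Measured quantity: GAL4-UAS reporter transcript induction in HepG2 after 24 h chemical dosing, with NR-Gal4 chimeras supplied by transient transfection. Detection by RT-PCR and capillary electrophoresis; upward fit against DMSO.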", "values": [
      {"smiles": "O=C1CCCCCCCCCCCCCC1", "outcome": "inactive"},
      {"smiles": "CCCCCCC(O)CCCCCCCCCCC(=O)OC", "note": "(stereo unspecified)", "AC50": "22.8 µM (active)"},
      {"smiles": "COC(=O)c1ccccc1", "outcome": "inactive"},
      {"smiles": "O=C(O)/C=C/C(=O)O", "outcome": "inactive"},
      {"smiles": "O=S(=O)(O)c1cccc2ccccc12", "outcome": "inactive"},
      {"smiles": "CC/C=C\\CC/C=C/C(OCC)OCC", "outcome": "inactive"},
      {"smiles": "C=CCOCC(CC)(CO)COCC=C", "outcome": "inactive"},
      {"smiles": "CCO[Si](CCCN)(OCC)OCC", "outcome": "inactive"},
      {"smiles": "CCCCCCC1CCC(=O)O1", "note": "(stereo unspecified)", "outcome": "inactive"},
      {"smiles": "CCC(=O)OCc1ccc(OC)cc1", "outcome": "inactive"},
      {"smiles": "C=C1CC[C@H]2C[C@@H]1C2(C)C", "outcome": "inactive"},
      {"smiles": "CCCCCC1CCCC(=O)O1", "note": "(stereo unspecified)", "outcome": "inactive"},
      {"smiles": "Cc1cc(-n2nc3ccc(Cl)cc3n2)c(O)c(C(C)(C)C)c1", "outcome": "inactive"},
      {"smiles": "CCCCCCC1CCCC(=O)O1", "note": "(stereo unspecified)", "AC50": "52.6 µM (active)"},
      {"smiles": "CC(C)=CCOC(=O)c1ccccc1", "outcome": "inactive"},
      {"smiles": "CC(C)(C)NC(=O)[C@@H]1CN(Cc2cccnc2)CCN1C[C@@H](O)C[C@@H](Cc1ccccc1)C(=O)N[C@H]1c2ccccc2C[C@H]1O", "outcome": "inactive"},
      {"smiles": "Oc1cccc2ccccc12", "outcome": "inactive"},
      {"smiles": "C=CN1CCCCCC1=O", "outcome": "inactive"},
      {"smiles": "Oc1ccc(Oc2ccccc2)cc1", "outcome": "inactive"},
      {"smiles": "c1ccc2c(c1)Oc1ccccc1S2", "outcome": "inactive"},
      {"smiles": "CCCCCC[C@@H](O)C/C=C\\CCCCCCCC(=O)O", "AC50": "27.3 µM (active)"}
    ]},
    {"read-out": "Intercellular Adhesion Molecule 1 (ICAM1), ICAM1 (gene 3383)", "assay": "BSK_3C_ICAM1: BioMAP Diversity Plus: 3C Assay for Intercellular Adhesion Molecule 1 (ICAM1) Biomarker Activity (AID 2283003; active = hit-call score of the fitted dose curve at least 0.9, where 1 is the maximum; inactive = score below 0.9)", "settings": "primary human endothelial cells (HUVEC); actives raise or lower the signal", "in_short": "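ELISA readout of ICAM1 in human umbilical vein endothelial cells in the 3C system, taken 24 h post-dose. Gain or loss of signal versus DMSO was fitted in both directions, with SRB total-protein staining run in parallel.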", "values": [
      {"smiles": "CCCCCCC(O)CCCCCCCCCCC(=O)OC", "note": "(stereo unspecified)", "outcome": "inactive"},
      {"smiles": "CCC(C)=NO", "outcome": "inactive"},
      {"smiles": "Cc1cc(-n2nc3ccc(Cl)cc3n2)c(O)c(C(C)(C)C)c1", "outcome": "inactive"},
      {"smiles": "Oc1cccc2ccccc12", "outcome": "inactive"},
      {"smiles": "CN(C)c1ccc(C(c2ccccc2)c2ccc(N(C)C)cc2)cc1", "outcome": "inactive"},
      {"smiles": "CC[N+](CC)(CC(=O)Nc1c(C)cccc1C)Cc1ccccc1", "note": "(tested in a mixture with another compound)", "outcome": "inactive"}
    ]},
    {"biological_target": "Retinoic acid receptor alpha (Homo sapiens) (UniProt P10276)", "sequence (P10276 whole entry, looked up, the tested form may be a part)": "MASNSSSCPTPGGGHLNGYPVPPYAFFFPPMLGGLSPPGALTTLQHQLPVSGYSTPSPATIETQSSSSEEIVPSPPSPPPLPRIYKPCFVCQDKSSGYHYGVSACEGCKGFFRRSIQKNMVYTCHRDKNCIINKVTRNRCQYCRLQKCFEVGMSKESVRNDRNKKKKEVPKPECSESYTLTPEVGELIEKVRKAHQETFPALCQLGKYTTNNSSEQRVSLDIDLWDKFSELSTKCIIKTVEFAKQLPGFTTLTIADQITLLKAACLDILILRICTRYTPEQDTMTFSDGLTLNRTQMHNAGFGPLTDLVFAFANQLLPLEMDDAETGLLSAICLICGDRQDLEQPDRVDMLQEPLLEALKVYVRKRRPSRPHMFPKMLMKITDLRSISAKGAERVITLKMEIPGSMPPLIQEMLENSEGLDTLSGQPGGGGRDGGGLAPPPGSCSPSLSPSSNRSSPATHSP", "assay": "ATG_RARa_TRANS: Attagene TRANS-FACTORIAL HepG2 Assay for human Retinoic Acid Receptor alpha (RARa) (AID 2283005)", "settings": "not given", "in_short": "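HepG2 cells transiently transfected with multiple reporter units expressing chimeric RARα-GAL4 fusion, with GAL4-UAS-driven reporters. After 24 h compound exposure, reporter mRNA induction quantified by RT-PCR and capillary electrophoresis with fluorescent labeling; gain-of-signal fitted relative to DMSO control.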", "values": [
      {"smiles": "CCCCCCC(O)CCCCCCCCCCC(=O)OC", "note": "(stereo unspecified)", "outcome": "inactive"},
      {"smiles": "C/C=C(\\C)C(=O)OCC/C=C\\CC", "outcome": "inactive"},
      {"smiles": "CN1CCCC1", "outcome": "inactive"},
      {"smiles": "CCCCCCC1CCC(=O)O1", "note": "(stereo unspecified)", "outcome": "inactive"},
      {"smiles": "O=[N+]([O-])c1ccccc1C(F)(F)F", "outcome": "inactive"},
      {"smiles": "CCCCCC1CCCC(=O)O1", "note": "(stereo unspecified)", "outcome": "inactive"},
      {"smiles": "NC(=O)c1ccc(N)cc1", "outcome": "inactive"},
      {"smiles": "CC(=O)Nc1c(I)c(NC(C)=O)c(I)c(C(=O)O)c1I", "outcome": "inactive"}
    ]},
    {"read-out": "not listed separately", "assay": "BSK_3C_Proliferation: Cell Proliferation Assessment in the BioMAP Diversity Plus: 3C Assay (AID 2283006; active = hit-call score of the fitted dose curve at least 0.9, where 1 is the maximum; inactive = score below 0.9;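 as to AC50: potency may reflect either rise or fall in cell number versus DMSO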)", "settings": "primary human endothelial cells (HUVEC)", "in_short": "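Proliferation as total protein: sulforhodamine B (0.1%) stain of TCA-fixed subconfluent human umbilical vein endothelial cells, absorbance 560 nm, 48 h after dosing. Activity fitted in both directions against DMSO baseline.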", "values": [
      {"smiles": "CCCCCCC(O)CCCCCCCCCCC(=O)OC", "note": "(stereo unspecified)", "outcome": "inactive"},
      {"smiles": "CCC(C)=NO", "outcome": "inactive"},
      {"smiles": "Cc1cc(-n2nc3ccc(Cl)cc3n2)c(O)c(C(C)(C)C)c1", "outcome": "inactive"},
      {"smiles": "Oc1cccc2ccccc12", "outcome": "inactive"},
      {"smiles": "CN(C)c1ccc(C(c2ccccc2)c2ccc(N(C)C)cc2)cc1", "AC50": "2.81 µM (active)"},
      {"smiles": "CC[N+](CC)(CC(=O)Nc1c(C)cccc1C)Cc1ccccc1", "note": "(tested in a mixture with another compound)", "outcome": "inactive"}
    ]}
  ]
}
